Where a chain is given by its changes, count along the chain named.
What was measured:
Assay in all cases: PBM; 200 nM protein, PBS
Settings in all cases: dsDNA, one strand shown
SIX6 [1] = target: T1, SIX6 (Homo sapiens, UniProt O95475 114-200, L167I)
T1 sequence: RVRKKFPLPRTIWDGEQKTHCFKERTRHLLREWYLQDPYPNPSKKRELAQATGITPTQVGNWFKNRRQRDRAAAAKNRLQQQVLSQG

SIX6 [2] = target: T2, SIX6 (Homo sapiens, UniProt O95475 114-200, L143V)
T2 sequence: T1 sequence with L30V, I54L

HOXA7 [3] = target: HOXA7 (Homo sapiens, UniProt P31268 116-202)
Sequence of HOXA7 (Homo sapiens, UniProt P31268 116-202) (P31268 116-202): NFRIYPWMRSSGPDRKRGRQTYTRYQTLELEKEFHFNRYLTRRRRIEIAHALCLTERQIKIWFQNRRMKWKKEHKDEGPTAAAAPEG

SIX6 [4] = target: T3, SIX6 (Homo sapiens, UniProt O95475 114-200, H141N)
T3 sequence: T1 sequence with H28N, I54L

SIX6 [5] = target: T4, SIX6 (Homo sapiens, UniProt O95475 114-200, T165P)
T4 sequence: T1 sequence with T52P, I54L

SIX6 [6] = target: T5, SIX6 (Homo sapiens, UniProt O95475 114-200, L167M)
T5 sequence: T1 sequence with I54M

SIX6 [7] = target: T6, SIX6 (Homo sapiens, UniProt O95475 114-200, L143M)
T6 sequence: T1 sequence with L30M, I54L

SIX6 [8] = target: T7, SIX6 (Homo sapiens, UniProt O95475 114-200, L143I)
T7 sequence: T1 sequence with L30I, I54L

SIX6 [9] = target: T8, SIX6 (Homo sapiens, UniProt O95475 114-200, T165G)
T8 sequence: T1 sequence with T52G, I54L

SIX6 [10] = target: T9, SIX6 (Homo sapiens, UniProt O95475 114-200, T139Q)
T9 sequence: T1 sequence with T26Q, I54L

SIX6 [11] = target: T10, SIX6 (Homo sapiens, UniProt O95475 114-200, T165A)
T10 sequence: T1 sequence with T52A, I54L

SIX6 [12] = target: T11, SIX6 (Homo sapiens, UniProt O95475 114-200, L167V)
T11 sequence: T1 sequence with I54V

SIX6 [13] = target: T12, SIX6 (Homo sapiens, UniProt O95475 114-200)
T12 sequence: T1 sequence with I54L

SIX6 [14] = target: T13, SIX6 (Homo sapiens, UniProt O95475 114-200, T165I)
T13 sequence: T1 sequence with T52I, I54L

HOXA7 [15] = target: HOXA7 (Homo sapiens, UniProt P31268 116-202, W177C)
Sequence of HOXA7 (Homo sapiens, UniProt P31268 116-202, W177C) (P31268 116-202 W177C): as the sequence (P31268 116-202) above, with W62C counted along it

Sequence	binding signal (SIX6 [1])	binding signal (SIX6 [2])	binding signal (HOXA7 [3])	binding signal (SIX6 [4])	binding signal (SIX6 [5])	binding signal (SIX6 [6])	binding signal (SIX6 [7])	binding signal (SIX6 [8])	binding signal (SIX6 [9])	binding signal (SIX6 [10])	binding signal (SIX6 [11])	binding signal (SIX6 [12])	binding signal (SIX6 [13])	binding signal (SIX6 [14])	binding signal (HOXA7 [15])
CGGCCTGC	8.86 upbm affinity estimate (log intensity, higher = more binding, comparable within an allelic series)	8.66 upbm affinity estimate (log intensity, higher = more binding, comparable within an allelic series)	8.37 upbm affinity estimate (log intensity, higher = more binding, comparable within an allelic series)	8.83 upbm affinity estimate (log intensity, higher = more binding, comparable within an allelic series)	8.82 upbm affinity estimate (log intensity, higher = more binding, comparable within an allelic series)	8.8 upbm affinity estimate (log intensity, higher = more binding, comparable within an allelic series)	8.73 upbm affinity estimate (log intensity, higher = more binding, comparable within an allelic series)	8.72 upbm affinity estimate (log intensity, higher = more binding, comparable within an allelic series)	8.88 upbm affinity estimate (log intensity, higher = more binding, comparable within an allelic series)	8.8 upbm affinity estimate (log intensity, higher = more binding, comparable within an allelic series)	8.82 upbm affinity estimate (log intensity, higher = more binding, comparable within an allelic series)	8.8 upbm affinity estimate (log intensity, higher = more binding, comparable within an allelic series)	8.79 upbm affinity estimate (log intensity, higher = more binding, comparable within an allelic series)	8.82 upbm affinity estimate (log intensity, higher = more binding, comparable within an allelic series)	8.26 upbm affinity estimate (log intensity, higher = more binding, comparable within an allelic series)
GCACGCCC	8.91 upbm affinity estimate (log intensity, higher = more binding, comparable within an allelic series)	8.8 upbm affinity estimate (log intensity, higher = more binding, comparable within an allelic series)	8.55 upbm affinity estimate (log intensity, higher = more binding, comparable within an allelic series)	8.92 upbm affinity estimate (log intensity, higher = more binding, comparable within an allelic series)	8.82 upbm affinity estimate (log intensity, higher = more binding, comparable within an allelic series)	8.88 upbm affinity estimate (log intensity, higher = more binding, comparable within an allelic series)	8.84 upbm affinity estimate (log intensity, higher = more binding, comparable within an allelic series)	8.88 upbm affinity estimate (log intensity, higher = more binding, comparable within an allelic series)	8.97 upbm affinity estimate (log intensity, higher = more binding, comparable within an allelic series)	8.92 upbm affinity estimate (log intensity, higher = more binding, comparable within an allelic series)	8.91 upbm affinity estimate (log intensity, higher = more binding, comparable within an allelic series)	8.87 upbm affinity estimate (log intensity, higher = more binding, comparable within an allelic series)	8.94 upbm affinity estimate (log intensity, higher = more binding, comparable within an allelic series)	8.8 upbm affinity estimate (log intensity, higher = more binding, comparable within an allelic series)	8.44 upbm affinity estimate (log intensity, higher = more binding, comparable within an allelic series)
